Shown are actives, neighbours in structure and some others; about 0.3% of the full set was active somewhere.
mcGAS inh – inhibitors of mouse cGAS | recombinant cGAS, Kinase-Glo ATP depletion luminescence | inhibition, % at 12.5 µM | 0.15% of 160,000 active | AID 1259399;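 note: 0% = negative control wells and 100% = reference inhibitor with no enzyme activity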
NPYLR7 agonist – mosquito NPYLR7 agonism. activation, % at 10 µM. 0.15% of 270,000 active. HEK293T NPYLR7/Galpha15, GCaMP6s calcium fluorescence; in the data active = activation above about 40%;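 note: 0% = vehicle and 100% = reference agonist at the receptor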
hcGAS lum – inhibitors of human cGAS; Q8N884; recombinant h-cGAS, ATP depletion, Kinase-Glo luminescence; inhibition, % at 12.5 µM; 0.081% of 290,000 active; AID 1259398;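 note: 0% = vehicle reaction and 100% = reaction without DNA for no activity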
The depositor's hits bear a star; x = no result given. Cut-off read from the data, not from the text of the source, unless noted: active = inhibition above about 40%; inactive = the rest.

SMILES	mcGAS inh	NPYLR7 agonist	hcGAS lum
C=CCOC(CN1CCN(C(=O)Cc2ccc(OC)cc2)CC1)c1cccc(N2CCCC2)c1 (stereo not given)	-4.7	x	-4.6
Cc1cc(CN2CCNCC2)on1	-1.8	4.7	7.8
Cc1ccccc1N1C(=O)/C(=C/c2ccco2)C(=O)NC1=S	85.6*	-1.8	41.2*
CCCCCNC(=O)C1CC=CCC1C(=O)N1CCC(C#N)(c2ccccc2)CC1 (stereo not given)	-2.9	-5.6	-8.1
CC[C@@]1(O)C[C@H](O[C@H]2C[C@H](N(C)C)[C@H](O)[C@H](C)O2)c2c(cc3c(c2O)C(=O)c2c(O)ccc(O)c2C3=O)[C@H]1C(=O)OC	x	9.0	43.7*
